Sampled rows, rich in hits. Any-hit rate of the full collection: about 12%.
G9a inh: qHTS Assay for Inhibitors of Histone Lysine Methyltransferase G9a; Histone-lysine N-methyltransferase EHMT2 (Homo sapiens), Q96KQ7; G9a H3K9 monomethylation, AlphaScreen, 2 h; Potency, µM (titrated, usually from 102 µM), for inactives: at the highest dose activity, negative = inhibition, hits mostly inhibitors; 350,000 compounds, 8.8% hits; also: potency is read from the fitted curve at half-maximal effect; % is scaled to controls: 0 for no effect and ±100 for the full control effect; nearly all actives have a fitted effect of over 75% in size
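Using a bead-based AlphaScreen, monomethylated H3K9 product from 2 h room-temperature reactions (G9a 20 nM, peptide 500 nM, SAM 20 uM) was detected with 0.5 ug/mL rabbit anti-H3K9me1 antibody.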
JMJD2A Tudor: qHTS Assay for Inhibitors of JMJD2A-Tudor Domain. Lysine-specific demethylase 4A (Homo sapiens), O75164. AlphaScreen JMJD2A-Tudor / H3K4me3 peptide binding. Potency, µM (top dose mostly 114 µM), for the others: at the highest dose activity change, negative = inhibition, most hits filed as inhibitors. 390,000 compounds, 4.4% hits. AID 504339, 2011; also: potency is read from the fitted curve at half-maximal effect; % is scaled to controls: 0 for no effect and ±100 for the full control effect; nearly all actives have a fitted effect of over 50% in size
HP1b binding inh: HTS for Inhibitors of HP1-beta Chromodomain Interactions with Methylated Histone Tails | Chromobox protein homolog 1 (Homo sapiens), P83916 | AlphaScreen HP1-beta / biotin-H3K9me3 peptide binding | Potency, µM (series often up to 114 µM), for the others: at the highest dose activity change, negative = inhibition, actives largely listed as inhibitors | 390,000 compounds, 0.56% hits | AID 540317, 2011; also: potency is read from the fitted curve at half-maximal effect; nearly all actives have a fitted effect of over 70% in size
Target sequence (P83916 whole entry, looked up): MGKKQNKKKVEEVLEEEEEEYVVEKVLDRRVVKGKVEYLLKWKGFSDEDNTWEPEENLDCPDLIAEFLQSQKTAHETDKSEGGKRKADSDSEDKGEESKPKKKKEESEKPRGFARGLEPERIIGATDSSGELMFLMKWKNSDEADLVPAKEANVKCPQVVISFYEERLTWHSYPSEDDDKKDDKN
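Compound inhibition of the preformed complex between 50 nM HP1-beta and 50 nM biotinylated H3K9me3 peptide was read by AlphaScreen. Buffer was PBS pH 7.4 with 0.01% Tween-20. Incubations ran 30 min at room temperature, with 10 ug/mL donor/acceptor beads.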
PI5P4Ka inh: qHTS for Inhibitors of phosphatidylinositol 5-phosphate 4-kinase (PI5P4K) | Phosphatidylinositol 5-phosphate 4-kinase type-2 alpha (Homo sapiens), P48426 | PI5P4Kalpha enzyme, ADP-Glo luminescence, 60 min; stronger effect = lower value | max response, % | 330,000 compounds, 1.2% hits; active = max response of -50% or lower; inconclusive = between -30% and -50%; inactive = -30% or higher; also: value at the top dose of about 77 µM; % is scaled to controls: 0 for no effect and ±100 for the full control effect
Target sequence (P48426 whole entry, looked up): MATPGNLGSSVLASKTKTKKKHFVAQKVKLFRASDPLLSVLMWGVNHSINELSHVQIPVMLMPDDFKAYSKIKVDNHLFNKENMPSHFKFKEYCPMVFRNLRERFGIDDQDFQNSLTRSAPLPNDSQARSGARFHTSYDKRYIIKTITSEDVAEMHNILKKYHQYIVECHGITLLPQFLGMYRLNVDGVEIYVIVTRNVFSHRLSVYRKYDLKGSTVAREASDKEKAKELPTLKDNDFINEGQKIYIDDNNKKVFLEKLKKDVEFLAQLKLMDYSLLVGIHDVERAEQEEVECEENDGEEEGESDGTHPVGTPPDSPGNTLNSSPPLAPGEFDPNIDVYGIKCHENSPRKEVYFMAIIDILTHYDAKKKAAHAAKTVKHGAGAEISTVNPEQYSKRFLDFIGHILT
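ADP-Glo luminescence end-point read after a 60 min room-temperature kinase reaction of PI5P4Kalpha plus substrate, initiated with ATP at 5 microM final. Buffer: 0.038 M HEPES pH 7.4, EGTA, 0.1% CHAPS, 5% DMSO.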
BAZ2B block: qHTS Assay for Inhibitors of BAZ2B; 360,000 compounds, 4.4% hits; AID 504333, 2011; AlphaScreen BAZ2B-H3K14Ac peptide displacement; Potency, µM (highest dose often 114 µM), without a hit: at the highest dose activity change, negative = inhibition, actives largely listed as inhibitors; Bromodomain adjacent to zinc finger domain protein 2B (Homo sapiens), Q9UIF8; also: potency is read from the fitted curve at half-maximal effect; % is scaled to controls: 0 for no effect and ±100 for the full control effect; nearly all actives have a fitted effect of over 60% in size
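Multi-concentration screen (max 110 uM) measuring displacement of acetylated histone H3 peptide from BAZ2B by AlphaScreen, using 50 nM protein, 50 nM peptide and 10 ug/mL streptavidin donor plus Ni-chelate acceptor beads.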
PLK1 PBD inh: qHTS for Inhibitors of PLK1-PDB (polo-like kinase 1 - polo-box domain): Primary Screen; Serine/threonine-protein kinase PLK1 (Homo sapiens), P53350; Plk1 PBD binding of FITC phosphopeptide, fluorescence polarization; Potency, µM, inactives show max response, negative = inhibition, usual class: inhibitors; 360,000 compounds, 2.8% hits; also: potency is read from the fitted curve at half-maximal effect; series mostly up to about 57 µM; % is scaled to controls: 0 for no effect and ±100 for the full control effect; nearly all actives have a fitted effect of over 65% in size
* marks the source's active call; other numbers are inactive results; [ ] = remark or other dose. Unless noted, calls follow the shape of the dose curve; as a rule, active = well fitted curve in the direction sought with a large enough effect; inconclusive = small, poorly fitted or top-dose-only effect, or another doubt; inactive = no such curve, though single readings can be large; an effect the other way counts as inactive or inconclusive.

Screening Cc1cccc(C(=O)NC(NC(=S)Nc2ccc(S(N)(=O)=O)cc2)C(Cl)(Cl)Cl)c1 (configuration not stated) returned G9a inh inconclusive, JMJD2A Tudor -21%, HP1b binding inh 17%, PI5P4Ka inh 3, BAZ2B block inconclusive and PLK1 PBD inh -1%.
For Cc1onc(-c2ccccc2)c1C(=O)NC(=S)Nc1sc2c(c1C#N)CCCC2 the results were G9a inh 2µM*, JMJD2A Tudor -35%, HP1b binding inh -3%, PI5P4Ka inh -20, BAZ2B block inconclusive and PLK1 PBD inh 7.5µM*.
Screening CCCCC(=O)NC(=S)NNC(=O)CC#N returned G9a inh inconclusive, JMJD2A Tudor 18µM*, HP1b binding inh -23%, BAZ2B block -12% and PLK1 PBD inh -16%.
For O=C(NC(=S)Nc1cccc2ncccc12)c1ccco1 the results were G9a inh 45µM*, JMJD2A Tudor -14%, HP1b binding inh 41%, PI5P4Ka inh -13, BAZ2B block -22% and PLK1 PBD inh -4%.
Screening CC(OC(=O)c1cc(S(=O)(=O)N2CCOCC2)ccc1F)C(=O)NC1CCCCC1C (configuration not stated) returned G9a inh 0%, JMJD2A Tudor -1%, HP1b binding inh 33%, PI5P4Ka inh -1, BAZ2B block -2% and PLK1 PBD inh 5%.
Screening CN1c2cccc3cccc(c23)N(C)C1(C)C returned G9a inh -41%[0.0925 µM], JMJD2A Tudor inconclusive, HP1b binding inh inconclusive, PI5P4Ka inh -2, BAZ2B block 50µM* and PLK1 PBD inh -7%.
`COC(=O)c1cc(=O)n(CCc2ccc(OC)c(OC)c2)c(=Nc2ccc(F)c(Cl)c2)s1` gave G9a inh 25µM*, JMJD2A Tudor inconclusive, HP1b binding inh -6%, PI5P4Ka inh -2, BAZ2B block inconclusive and PLK1 PBD inh -9%.
`COc1ccc(/C(O)=C2/C(=O)C(=O)N(CCCN3CCOCC3)C2c2ccc(OC)cc2)cc1` (configuration not stated) gave JMJD2A Tudor 4%, HP1b binding inh 29%, PI5P4Ka inh -1, BAZ2B block -10% and PLK1 PBD inh -6%.
Screening CC(=O)c1cccc(NC(=O)c2nc(-c3ccc(C)cc3)n3c2CCCCC3)c1 returned G9a inh 6%[59 µM], JMJD2A Tudor 14%, HP1b binding inh 80% and BAZ2B block 17%.
Screening COc1ccc(CN(C)Cc2c(O)ccc3ccccc23)cc1 returned G9a inh 18µM*, JMJD2A Tudor 0%, HP1b binding inh 54%, PI5P4Ka inh 5, BAZ2B block -2% and PLK1 PBD inh inconclusive.
`Cc1c2c(c(C)n1C)C(C(=O)NC1CCCCC1)N(Cc1ccccc1)C2=O` (configuration not stated) gave G9a inh 50µM*, JMJD2A Tudor -10%, HP1b binding inh 12%, PI5P4Ka inh 3 and PLK1 PBD inh -19%.
Screening Cc1cccc(C(=O)Nc2ccccc2OCc2cc(=O)n3c(C)csc3n2)c1 returned G9a inh 0%[59 µM], JMJD2A Tudor -8%, HP1b binding inh 26% and BAZ2B block -2%.
Screening O=C(NCc1n[nH]c(=S)n1-c1ccc(F)cc1)c1ccc(S(=O)(=O)N2CCCCC2)cc1 returned G9a inh 2.5µM*, JMJD2A Tudor inconclusive, HP1b binding inh 18%, PI5P4Ka inh -6, BAZ2B block 0% and PLK1 PBD inh -4%.
`CCCc1nc(SCc2cccnc2)c2c(=O)n(C)c(=O)n(C)c2n1` gave G9a inh -43%[59 µM], JMJD2A Tudor -8%, HP1b binding inh 33%, PI5P4Ka inh 2, BAZ2B block 0% and PLK1 PBD inh -11%.
`S=c1[nH]nc(C(c2ccccc2)C2CCCCC2)o1` (configuration not stated) gave G9a inh 45µM*, JMJD2A Tudor -11%, HP1b binding inh -13%, PI5P4Ka inh -15, BAZ2B block -29% and PLK1 PBD inh inconclusive.
`COc1ccc(CCN(CC(=O)NCc2ccc(F)cc2)C(=O)c2snc(C(N)=O)c2N)cc1OC` gave G9a inh -7%[59 µM], JMJD2A Tudor -14%, HP1b binding inh -14%, PI5P4Ka inh 0, BAZ2B block 1% and PLK1 PBD inh -5%.
For N#Cc1c(/N=C/N2CCOCC2)sc2c1CCCCC2 the results were G9a inh inconclusive, JMJD2A Tudor inconclusive, HP1b binding inh inconclusive, PI5P4Ka inh -7, BAZ2B block -31% and PLK1 PBD inh 21µM*.
Screening O=C(NNC(=O)c1ccc(S(=O)(=O)N2CCCC2)cc1)c1ccc(Br)cc1 returned G9a inh -31%, JMJD2A Tudor -3%, HP1b binding inh 25%, PI5P4Ka inh -3, BAZ2B block 7% and PLK1 PBD inh -3%.
For CCN(CC)CCN(C(=O)c1c(F)cccc1F)c1nc2cc(C)cc(C)c2s1 the results were G9a inh 56µM*, JMJD2A Tudor inconclusive, HP1b binding inh 26%, PI5P4Ka inh 1 and PLK1 PBD inh 1%.
O=C(/C=C/c1ccco1)N(Cc1ccc(Cl)cc1)C1CCS(=O)(=O)C1 (configuration not stated) was read as G9a inh 45µM*, JMJD2A Tudor -20%, HP1b binding inh -13%, PI5P4Ka inh -28, BAZ2B block -28% and PLK1 PBD inh inconclusive.
COc1ccc(NC(=O)CN(C)C(=O)c2cccc(S(=O)(=O)N3CCN(Cc4ccccc4)CC3)c2)cc1 was read as G9a inh 18µM*, JMJD2A Tudor -22%, HP1b binding inh 11%, PI5P4Ka inh -5, BAZ2B block inconclusive and PLK1 PBD inh -14%.
`O=C(NCCN1CCCCC1)Nc1cccc(F)c1` gave G9a inh 28%, JMJD2A Tudor 1%, HP1b binding inh 44%, PI5P4Ka inh 2, BAZ2B block -6% and PLK1 PBD inh -7%.
CCOc1ccc(C(=O)N2CCN(Cc3cc(=O)n4nc(-c5ccccc5Cl)sc4n3)CC2)cc1 was read as G9a inh 1%[59 µM], JMJD2A Tudor -6%, HP1b binding inh 18%[57 µM] and BAZ2B block 2%.
COc1ccc(NC(=O)c2cn(C)c(=O)c3cc(OC)c(OC)cc23)cc1OC was read as G9a inh 16%, JMJD2A Tudor -18%, HP1b binding inh 26%, PI5P4Ka inh 1, BAZ2B block -17% and PLK1 PBD inh -10%.
O=C(O)c1cccc(N/N=C/c2cccnc2)c1 was read as G9a inh 28µM*, JMJD2A Tudor -17%, HP1b binding inh 18%, PI5P4Ka inh -12, BAZ2B block -13% and PLK1 PBD inh -12%.
`O=C(CSc1ccc(-c2ccccn2)nn1)NCc1ccc(F)cc1` gave G9a inh -16%, JMJD2A Tudor 7.9µM*, HP1b binding inh 12%, PI5P4Ka inh 0, BAZ2B block 3.2µM* and PLK1 PBD inh -13%.
